According to PubChem BioAssay (NCI):
The panel holds about 83,000 compounds, 20% with a hit somewhere; the sample as a whole holds those more often.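 For each line, cells grew in 96-well plates with the test compound present at a single concentration for 48 hours.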 A number with no mark means an inactive call. Active and inactive are the calls of the source. How the source made its calls: active means growth percent below 10; inactive means the rest.

What follows are compounds tested on NCI-H226 lung (assay: NCI-60 one-dose screen, 48 h (100 = growth as untreated, 0 = no growth, -100 = all killed)). Conditions: 10 µM unless noted.

| SMILES | growth |
| --- | --- |
| C=CC(=O)Nc1cccc(-c2nc(SC)nc(NCc3ccccc3)c2C#N)c1 | 46.8% |
| COC(=O)c1ccc2oc(NC(=O)c3ccc(Nc4ccc([N+](=O)[O-])cc4C)c([N+](=O)[O-])c3)nc2c1 | 92.1% |
| COc1cc(/C=C/c2cc(/C=C/c3ccc(O)c(OC)c3)n(-c3c(Cl)cccc3Cl)c(=O)n2)ccc1O | 48.8% |
| CSc1nc(Nc2cccc(NC(=O)CCl)c2)c(C#N)c(-c2cccc([N+](=O)[O-])c2)n1 | 42.2% |
| CC(C)(C)N1CCC1CN (stereo unspecified) | 111% |
| Cc1ccc(NC(=O)/C=C/c2ccccc2)c(C(N)=O)c1 | 68.2% |
| COc1ccc(-n2nc(C)c3c(Nc4ccc(NC(=O)Nc5cccc(C(F)(F)F)c5)cc4)ncnc32)cc1 | 34.1% |
| O=C1OCC2=C1C(c1ccncc1)c1cc3c(cc1N2CCO)OCO3 (stereo unspecified) | 102% |
| C#Cc1cccc(NC(=O)c2ccccc2NC(=O)C=C)c1 | 97.6% [8.25 µM] |
| CCOc1cc2ncc(C#N)c(Nc3ccc(F)c(Cl)c3)c2cc1NC(=O)CC1CCSS1 (stereo unspecified) | -50.9% (active) |
| CN(Cc1cc(Cl)cc(Cl)c1O)Cc1cc(Cl)cc(Cl)c1O | 71.5% |
| CC(=O)O[C@H]1[C@@H]2OC(=O)C(CSc3ccccc3)[C@@H]2C[C@H]2O[C@]2(C)CC/C=C(\C)CCC[C@@H]1C (stereo partly specified) | 47.9% |
| COc1ccc(/C=N/C2=C(C#N)C(c3ccc(N(C)C)cc3)c3ccc4ccccc4c3O2)cc1 (stereo unspecified) | 44.6% |
| C[n+]1ccccc1/C=C/c1ccc2cccc(O)c2n1 | 86.8% |
| Cc1nn(-c2ccc(F)cc2)c2ncnc(Oc3ccc(NC(=O)Nc4ccc(Cl)c(C(F)(F)F)c4)cc3)c12 | 103% |
| COc1ccc(C(=O)c2sc3nc(C)cc(C)c3c2N)cc1OC | 89.8% |
| C=CC(=O)Nc1cccc(-c2nc(SC)nc(Nc3ccccc3OC)c2C#N)c1 | 34.3% |
| Nc1nc2ncc(CCNc3ccc(C(=O)O)cc3)nc2c(=O)[nH]1 | 100% |
| CCCSc1ccc2nc(NC(=O)OC)[nH]c2c1 | 23.2% |

| SMILES | growth |
| --- | --- |
| CCCc1cc(=O)n2c(C(=O)Nc3ccc(F)cc3)c(C(=O)Nc3ccc(F)cc3)sc2n1 | 69.5% [30 µM] |
| O=C(/C=C/c1ccccc1)c1ccc(O)c(CN2CCN(c3cc4c(cc3F)c(=O)c(C(=O)O)cn4C3CC3)CC2)c1 | 40.4% |
| CCOC(=O)c1sc2nc(-c3cccc(OC)c3)nc(N3CCOCC3)c2c1C | 79.5% |
| CCCCCCCCCCCCC[N+](C)(C)Cc1ccccc1 | -8.07% (active) |
| CCCOc1ccc2nc(NC(=O)OC)[nH]c2c1 | 8.05% (active) |
| Nc1n[nH]c2ccc([C@@H]3Nc4ccc5cn[nH]c5c4[C@H]4C5CCC(C5)[C@@H]34)cc12 (stereo partly specified) | 37.9% |
| O=c1nc2oc3ccc4ccccc4c3cc-2s1 | 37.5% |
| COC(=O)c1cccc(NC(=O)c2ccc(-c3cccc(N)c3)o2)c1 | 85.8% |
| CCOC(=O)c1c(C)oc2ncnc(N3CCN(C(=S)Nc4ccccc4)CC3)c12 | 87.2% |
| CCCCN(CCCC)CCCn1c(-c2ccccc2)ccc1-c1ccccc1 | 53.6% |
| CN1CCN(CCCOc2cccc3nc(Nc4ccc(Cl)c(F)c4)ccc23)CC1 | 58.1% |
| COc1cccc(/C=N/NC(=O)c2ccccc2Nc2ccnc(C(F)(F)F)c2)c1O | -20.2% (active) |
| COc1cc2nc(N3CCCC3)nc(NCc3ccccc3)c2cc1OC | 90% |
| COc1cc2c(cc1-c1c(C)noc1C)ncc1nc(-c3ccccn3)n([C@H](C)COC(F)F)c12 | 57.8% |
| COc1cccc(-c2nc3sccn3c2-c2ccnc(NCCCNS(=O)(=O)c3c(Cl)cccc3Cl)c2)c1 | 51.8% |
| N#Cc1c(-c2ccc(Cl)cc2)nc(NN=Cc2ccco2)nc1N1CCOCC1 | 70.8% |
| O=C(Nc1cccc2[nH]c(C(F)(F)F)nc12)c1ccc(-n2cnnn2)cc1 | 92.2% |
| CC1CCNC(C)C1 (stereo unspecified) | 95.7% |
| CCN(CC)c1ccc(-c2cc(-c3cc(OC)c(OC)c(OC)c3)nc(N3CCOCC3)c2C#N)cc1 | 8.07% (active) |

Each compound was assayed on NCI-H322M lung in the same assay as above. Conditions: 10 µM unless noted.

| SMILES | growth |
| --- | --- |
| C=CC(=O)Nc1cccc(-c2nc(SC)nc(NCc3ccccc3)c2C#N)c1 | 73.8% |
| COC(=O)c1ccc2oc(NC(=O)c3ccc(Nc4ccc([N+](=O)[O-])cc4C)c([N+](=O)[O-])c3)nc2c1 | 101% |
| COc1cc(/C=C/c2cc(/C=C/c3ccc(O)c(OC)c3)n(-c3c(Cl)cccc3Cl)c(=O)n2)ccc1O | 72.7% |
| CSc1nc(Nc2cccc(NC(=O)CCl)c2)c(C#N)c(-c2cccc([N+](=O)[O-])c2)n1 | 97.4% |
| CC(C)(C)N1CCC1CN (stereo unspecified) | 118% |
| Cc1ccc(NC(=O)/C=C/c2ccccc2)c(C(N)=O)c1 | 63.1% |
| COc1ccc(-n2nc(C)c3c(Nc4ccc(NC(=O)Nc5cccc(C(F)(F)F)c5)cc4)ncnc32)cc1 | 5.43% (active) |
| O=C1OCC2=C1C(c1ccncc1)c1cc3c(cc1N2CCO)OCO3 (stereo unspecified) | 98.3% |
| C#Cc1cccc(NC(=O)c2ccccc2NC(=O)C=C)c1 | 101% [8.25 µM] |
| CCOc1cc2ncc(C#N)c(Nc3ccc(F)c(Cl)c3)c2cc1NC(=O)CC1CCSS1 (stereo unspecified) | -74.5% (active) |
| CN(Cc1cc(Cl)cc(Cl)c1O)Cc1cc(Cl)cc(Cl)c1O | 54.9% |
| CC(=O)O[C@H]1[C@@H]2OC(=O)C(CSc3ccccc3)[C@@H]2C[C@H]2O[C@]2(C)CC/C=C(\C)CCC[C@@H]1C (stereo partly specified) | 38% |
| COc1ccc(/C=N/C2=C(C#N)C(c3ccc(N(C)C)cc3)c3ccc4ccccc4c3O2)cc1 (stereo unspecified) | 89.1% |
| C[n+]1ccccc1/C=C/c1ccc2cccc(O)c2n1 | 136% |
| Cc1nn(-c2ccc(F)cc2)c2ncnc(Oc3ccc(NC(=O)Nc4ccc(Cl)c(C(F)(F)F)c4)cc3)c12 | 100% |
| COc1ccc(C(=O)c2sc3nc(C)cc(C)c3c2N)cc1OC | 87.9% |
| C=CC(=O)Nc1cccc(-c2nc(SC)nc(Nc3ccccc3OC)c2C#N)c1 | 80% |
| Nc1nc2ncc(CCNc3ccc(C(=O)O)cc3)nc2c(=O)[nH]1 | 125% |
| CCCSc1ccc2nc(NC(=O)OC)[nH]c2c1 | 60.1% |

| SMILES | growth |
| --- | --- |
| CCCc1cc(=O)n2c(C(=O)Nc3ccc(F)cc3)c(C(=O)Nc3ccc(F)cc3)sc2n1 | 54.8% [30 µM] |
| O=C(/C=C/c1ccccc1)c1ccc(O)c(CN2CCN(c3cc4c(cc3F)c(=O)c(C(=O)O)cn4C3CC3)CC2)c1 | 22.7% |
| CCOC(=O)c1sc2nc(-c3cccc(OC)c3)nc(N3CCOCC3)c2c1C | 94.4% |
| CCCCCCCCCCCCC[N+](C)(C)Cc1ccccc1 | 82.5% |
| CCCOc1ccc2nc(NC(=O)OC)[nH]c2c1 | 49.9% |
| Nc1n[nH]c2ccc([C@@H]3Nc4ccc5cn[nH]c5c4[C@H]4C5CCC(C5)[C@@H]34)cc12 (stereo partly specified) | 47.2% |
| O=c1nc2oc3ccc4ccccc4c3cc-2s1 | 35% |
| COC(=O)c1cccc(NC(=O)c2ccc(-c3cccc(N)c3)o2)c1 | 101% |
| CCOC(=O)c1c(C)oc2ncnc(N3CCN(C(=S)Nc4ccccc4)CC3)c12 | 92.3% |
| CCCCN(CCCC)CCCn1c(-c2ccccc2)ccc1-c1ccccc1 | 86.7% |
| CN1CCN(CCCOc2cccc3nc(Nc4ccc(Cl)c(F)c4)ccc23)CC1 | 33.6% |
| COc1cccc(/C=N/NC(=O)c2ccccc2Nc2ccnc(C(F)(F)F)c2)c1O | 17.4% |
| COc1cc2nc(N3CCCC3)nc(NCc3ccccc3)c2cc1OC | 79.7% |
| COc1cc2c(cc1-c1c(C)noc1C)ncc1nc(-c3ccccn3)n([C@H](C)COC(F)F)c12 | 51.4% |
| COc1cccc(-c2nc3sccn3c2-c2ccnc(NCCCNS(=O)(=O)c3c(Cl)cccc3Cl)c2)c1 | 90.5% |
| N#Cc1c(-c2ccc(Cl)cc2)nc(NN=Cc2ccco2)nc1N1CCOCC1 | 69.4% |
| O=C(Nc1cccc2[nH]c(C(F)(F)F)nc12)c1ccc(-n2cnnn2)cc1 | 107% |
| CC1CCNC(C)C1 (stereo unspecified) | 109% |
| CCN(CC)c1ccc(-c2cc(-c3cc(OC)c(OC)c(OC)c3)nc(N3CCOCC3)c2C#N)cc1 | 52.9% |
